Hits are enriched below; roughly 21% of the tested compounds scored in any of these assays.
SARS PLP yeast – blocks SARS-CoV papain-like protease in a yeast assay; S. cerevisiae expressing SARS-CoV PLpro, growth rescue; Potency, µM (doses to about 32.9 µM), usual class: activators; 0.19% of 330,000 active; AID 485353; further: nearly all actives have a fitted effect of over 55% in size
NS1 inh – influenza NS1 inhibition; Potency, µM (doses to about 46.1 µM); 0.4% of 270,000 active; AID 2326; further: actives are rising curves; nearly all actives have a fitted effect of over 50% in size
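In this qHTS, NS1 from influenza A is expressed in budding yeast, where it slows growth. Cells are switched from glucose to 2% galactose medium (pH 6.0, -URA), treated with compound, and growth recovery is read at OD600.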
Shiga inhibitor – inhibitors of Shiga toxin in Vero cells | Vero cells, Shiga toxin protein synthesis inhibition reporter | inhibition, % at 38.7 µM | 9.2% of 290,000 active | AID 2315; in the data active means inhibition mostly above about 28%, no sharp cut-off; inactive means mostly below about 43%
CHX counter – affects cycloheximide protein synthesis inhibition readout, counter-screen. max response, %. 12% of 300,000 active. cell reporter, cycloheximide protein synthesis inhibition counterscreen; in the data active means max response mostly above about 13%, no sharp cut-off; inactive means mostly below about 14%; further: read at 38.3 µM for the half of the compounds with a filed dose
Pf growth 48h – P. falciparum growth inhibition at 48 hours (one generation) | P. falciparum luciferase growth in erythrocytes, 48 h | Potency, µM (top dose mostly 28.7 µM), usual class: inhibitors | 5.9% of 310,000 active | AID 504832; active means well fitted inhibition curve with a large enough effect; inconclusive means small, poorly fitted or top-dose-only effect, or another doubt; inactive means no such curve, though single readings can be large or run the other way
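Here the parasites carry a stable luciferase gene and grow inside erythrocytes in Albumax-based RPMI medium with compound for one erythrocytic cycle. Activity is scored as loss of luminescent signal.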
Pf growth 96h – P. falciparum growth inhibition at 96 hours | P. falciparum luciferase reporter growth, 96 h | 6.9% of 320,000 active | Potency, µM (highest dose often 28.7 µM), hits mostly inhibitors | AID 504834; active means well fitted inhibition curve with a large enough effect; inconclusive means small, poorly fitted or top-dose-only effect, or another doubt; inactive means no such curve, though single readings can be large or run the other way
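Erythrocytes infected with luciferase-expressing P. falciparum were dispensed at 2% hematocrit and 0.05% parasitemia (final), then incubated with compounds 96 hours at 37 C in 5% CO2. Luminescence after detection reagent addition reported growth.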
Large screens that a line does not name were inactive. Unless noted, the call rests on the fitted dose curve.

CC1(C)CC(=O)C2=C(C1)C(c1cn(-c3ccccc3)nc1-c1ccccc1)C(C#N)=C(N)O2 (centres undefined)	CHX counter 23, Pf growth 48h inconclusive
CNC(=O)COc1ccccc1C(=O)Nc1ccc2c(c1)oc1ccccc12	Pf growth 96h 4.65µM (no result: Pf growth 48h)
CC(Sc1nncn1C)C(=O)Nc1nnc(C(C)C)s1 (centres undefined)	none
CN1C(=O)N(C)C(NC(=O)Nc2ccccc2)C1NC(=O)Nc1ccccc1 (centres undefined)	Pf growth 96h 2.3µM
CC(C)(C)c1ccc(C(=O)C2CCCN(C(=O)C3CCOCC3)C2)cc1 (centres undefined)	Pf growth 48h 5.9µM
Cn1c(=O)cc(OCCCC(=O)NCc2ccco2)c2ccccc21	Pf growth 96h 12µM
CC1Sc2ccc(S(=O)(=O)CCC(=O)N(C)Cc3ccccc3)cc2NC1=O (centres undefined)	none
O=C(CNCc1ccccc1)NCCCN1CCCC1=O	none
CNc1nc2ccccc2n1CC(=O)c1ccccc1	CHX counter 21.7
CCCC(=O)NNC(=O)CC(=O)Nc1ccccc1C(=O)O	none
COC(=O)NC(NC(=S)Nc1ccccc1OC)C(Cl)(Cl)Cl (centres undefined)	Pf growth 48h inconclusive, Pf growth 96h inconclusive
Cc1ccccc1NC(=O)N1C2CCCC1CC(NC(=O)C1CC1)C2 (centres undefined)	Pf growth 96h 9.28µM
CC(=O)C(N=Nc1ccccc1)(Sc1nnc(-c2ccccc2)n1-c1ccccc1)C(C)=O	Pf growth 48h inconclusive, Pf growth 96h 12µM
Cc1csc(NC(=O)c2cc3c(s2)CCCC3)n1	Shiga inhibitor 80.8, CHX counter 61.5, Pf growth 48h inconclusive
Cc1ccccc1C(=O)Nc1nnc(SC(C)C)s1	CHX counter 30.4 (no result: NS1 inh)
CCSc1nc2nc(C)cc(C)n2n1	Pf growth 96h 12µM
CN(C)C(=O)CCc1ccc2c3c([nH]c2c1)[C@]1(CCc2ccccc2)[C@@H](C(=O)N2CCCCC2)C[C@H](CC(=O)NCCCn2ccnc2)C(=O)N1CC3	none (no result: NS1 inh, Shiga inhibitor, CHX counter, Pf growth 48h, Pf growth 96h)
COc1cc(/C(C)=N\NC(=O)CSc2nc3ccccc3n2C)ccc1O	none
C#CCOCCOCCOCCNc1nc(N2CCN(C(=O)CCCCCCCCCCNC(=O)Cn3cc(C[C@@H](C)O)nn3)CC2)nc(N2CCN(C(=O)CCCCCCCCCCNC(=O)[C@@H](CCC(=O)O)n3cc(CCCCCN)nn3)CC2)n1	Pf growth 48h 1µM, Pf growth 96h inconclusive (no result: NS1 inh, Shiga inhibitor, CHX counter)
Cc1ccc(NC(=O)CSCC(=O)NC2=NCCS2)cc1	none (no result: NS1 inh, Shiga inhibitor, CHX counter)
COc1ccc(COC(=O)NNC(=O)c2ccccc2Cl)cc1	Pf growth 96h inconclusive
COC(=O)N/N=C\c1ccccc1OC/C=C/c1ccccc1	CHX counter 31.5, Pf growth 48h inconclusive, Pf growth 96h 9.28µM
O=C(Nc1ccc(Nc2ccncc2)cc1)c1ccc(Nc2ccnc3ccc([N+](=O)[O-])cc23)cc1	Pf growth 48h 0.093µM, Pf growth 96h 0.093µM
COc1ccccc1OCCn1c(C)c(C=O)c2ccccc21	Pf growth 48h inconclusive, Pf growth 96h inconclusive
COCc1cc(C)nc(SCC(=O)Nc2ccc3c(c2)n(C)c(=O)n3C)c1C#N	none
Cc1[nH]c2ccccc2c1C(=O)C(=O)NCCC1=CCCCC1	Pf growth 48h 2.94µM, Pf growth 96h inconclusive
CCCCCN(C(=O)CCC(=O)OCC(=O)Nc1ccc(C)cc1F)c1c(N)n(CCCC)c(=O)[nH]c1=O	SARS PLP yeast inconclusive
COc1ccc(Cl)cc1Nc1nc(-c2sc(NC(=O)C(C)(C)C)nc2C)cs1	Pf growth 48h 10.4µM, Pf growth 96h 1.65µM
O=C(CSc1nncc2ccccc12)Nc1ccccc1	Pf growth 48h inconclusive
CC(=O)N1/C(=C/c2ccc(N(C)C)cc2)C(=O)c2ccccc21	CHX counter 21.6, Pf growth 96h inconclusive (no result: NS1 inh)
CCCCN(C(=O)COC(=O)CSc1ccc([N+](=O)[O-])cc1)c1c(N)n(CCC)c(=O)[nH]c1=O	none (no result: NS1 inh, Shiga inhibitor, CHX counter)
CCCCCCSc1ccc([C@H]2N[C@@](CC(C)C)(C(=O)OC)[C@H]3C(=O)N(C)C(=O)[C@@H]23)cc1OC	Pf growth 48h 6.57µM, Pf growth 96h 4.65µM (no result: NS1 inh, Shiga inhibitor, CHX counter)
Cc1ccc(COn2c(-c3ccc(Cl)cc3)nc3ccc([N+](=O)[O-])cc32)cc1	Shiga inhibitor 105, CHX counter 49
Cc1ccc(Cl)c(OCC(=O)OCC(=O)NC2CCCc3ccccc32)c1 (centres undefined)	none
CC(C)CNc1oc(-c2ccco2)nc1C#N	none
Cc1nn(C)cc1S(=O)(=O)Nc1ccc2c(c1)OCCO2	Shiga inhibitor 69, CHX counter 72, Pf growth 96h inconclusive
COc1cc(O)c2c(=O)c3c(O)ccc(O)c3oc2c1	none (no result: NS1 inh, Shiga inhibitor, CHX counter, Pf growth 48h, Pf growth 96h)
Cc1cc(/C=C2\SC(=S)N(C)C2=O)c(C)n1-c1cccc(O)c1	Shiga inhibitor 107.5, CHX counter 58.8
CCOC(=O)c1[nH]c2ccc(OC)cc2c1C	Shiga inhibitor 73, CHX counter 29
O=[N+]([O-])c1ccc(-c2csc(Nc3ccccc3)[n+]2Cc2ccccc2)cc1	Shiga inhibitor 29, CHX counter 33, Pf growth 48h 5.2µM, Pf growth 96h inconclusive
CN(CCCNC(=O)CCC(=O)N1CCOc2ccc(Cl)cc21)Cc1ccccc1	Pf growth 96h 15µM
Cc1ccc(-c2cc(C(=O)Nc3ccc(S(=O)(=O)Nc4nccs4)cc3)c3ccccc3n2)c(C)c1	Pf growth 48h inconclusive
CCc1ccc(CNCc2cccs2)cc1	Shiga inhibitor 55, CHX counter 29
Nc1nc(CSc2ncccn2)nc(Nc2ccccc2)n1	Shiga inhibitor 139.4, CHX counter 62.3 (no result: Pf growth 96h)
O=c1c2ccccc2c(/C=N/c2n[nH]c(CCCO)n2)c(O)n1-c1ccccc1Cl	none
COc1cc(/C=C/c2cccc[n+]2C)ccc1OCC(=O)Nc1ccccc1C	Pf growth 48h inconclusive
CCOC(=O)c1sc(Nc2nc3c(F)cccc3s2)cc1C	Shiga inhibitor 72.5, CHX counter 38.1
O=Cc1ccc(O)c2ncccc12	Pf growth 48h 6.6µM, Pf growth 96h inconclusive
O=C(CN(C(=O)CCC(=O)Nc1ccccn1)c1ccc(F)cc1)NCc1ccc(F)cc1	Pf growth 96h inconclusive
Cc1ccc(S(=O)(=O)N2CCC(C(=O)OC(C)C(=O)N(C)c3ccccc3)CC2)cc1C (centres undefined)	Pf growth 48h inconclusive, Pf growth 96h inconclusive (no result: NS1 inh, Shiga inhibitor, CHX counter)
CCC(=O)Nc1nc(-c2ccc3c(c2)OCCO3)cs1	Shiga inhibitor active, CHX counter 30.8
O=C(NC(=S)NNC(=O)c1ccccc1O)c1ccc(F)cc1	none (no result: Shiga inhibitor)
CC(=O)c1cc(C#N)c(N2CCCC2)nc1C	none (no result: NS1 inh)
COc1cccc(CNC(=O)CCC2CCCN(C(=O)c3cc(C)on3)C2)c1 (centres undefined)	none
C/C(=C\C=C\c1ccccc1)C(=O)c1c(C)cc(C)[nH]c1=O	none (no result: NS1 inh)
Oc1c(N=Nc2ccccn2)ccc2ccccc12	Shiga inhibitor 78.6, CHX counter 35.9, Pf growth 48h inconclusive, Pf growth 96h 8.28µM

Screening data (PubChem BioAssay)
